VACV Venus inh: qHTS for Stage-Specific Inhibitors of Vaccinia Orthopoxvirus: Venus Reporter Primary qHTS | AID 720580, 2013 | Vaccinia virus Venus reporter expression, fluorescence | actives 0.46% (n = 330,000) | Potency, µM (series often up to 36.5 µM), for the others: top-dose activity change, negative = inhibition, usual class: inhibitors; calls by dose curve; tested in A549 cells; note: % is set by controls: 0 for no effect and ±100 for the full control effect; nearly all actives have a fitted effect of over 30% in size
Pf growth 48h: Primary qHTS for delayed death inhibitors of the malarial parasite plastid, 48 hour incubation; actives 5.9% (n = 310,000); Potency, µM (highest dose often 28.7 µM), for the others: at the top dose activity change, negative = inhibition, usual class: inhibitors; P. falciparum luciferase growth in erythrocytes, 48 h; note: % is set by controls: 0 for no effect and ±100 for the full control effect
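Erythrocytes infected with P. falciparum carrying an integrated firefly luciferase reporter (2% hematocrit, 0.1% parasitemia final) were exposed to compounds in RPMI 1640 with 0.5% Albumax at 37 C, 5% CO2. Growth inhibition was scored as reduced luminescence.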
NS1 function inh: qHTS Assay for Inhibitors of Influenza NS1 Protein Function; AID 2326, 2010; Potency, µM (series often up to 46.1 µM), without a hit: top-dose activity, positive = more growth; actives 0.4% (n = 270,000); calls by dose curve; note: actives are rising curves; nearly all actives have a fitted effect of over 50% in size
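A cell-based growth assay was used: compounds that relieve NS1-induced slow growth of budding yeast raise OD600. Assay medium was yeast nitrogen base with ammonium sulphate and -URA supplement, pH 6.0, with 2% galactose.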
Pf growth 96h: Primary qHTS for delayed death inhibitors of the malarial parasite plastid, 96 hour incubation; P. falciparum luciferase reporter growth, 96 h; Potency, µM (titrated, usually from 28.7 µM), for the others: top-dose activity change, negative = inhibition, usual class: inhibitors; actives 6.9% (n = 320,000); note: % is set by controls: 0 for no effect and ±100 for the full control effect
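Two parasite generations (96 h, 37 C, 5% CO2) of compound exposure in infected erythrocytes (0.05% parasitemia, 2% hematocrit). Luciferase-reporter P. falciparum; decreased luminescence indicates inhibited growth, aimed at apicoplast-acting delayed death.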
HCV inhibitor: qHTS Assay for Inhibitors of Hepatitis C Virus (HCV); Potency, µM (doses to about 41.8 µM), inactives show top-dose activity change, negative = inhibition, usual class: inhibitors; AID 651820, 2012; actives 3.4% (n = 340,000); Huh7.5.1 HCVcc-Cre infection, luciferase reporter, 44 h; note: % is set by controls: 0 for no effect and ±100 for the full control effect
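1,000 cells/well; 4 h culture; + compound; + HCVcc-Cre (~0.5 moi); 44 h; luciferase substrate, RT 15 min; read 15 sec.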
Vaccinia mCherry: qHTS for Stage-Specific Inhibitors of Vaccinia Orthopoxvirus: mCherry Reporter Primary qHTS. AID 720579, 2013. Potency, µM (series often up to 36.5 µM), inactives show at the top dose activity change, negative = inhibition, hits mostly inhibitors. actives 0.63% (n = 310,000). Vaccinia virus mCherry reporter infection, fluorescence; calls by dose curve; tested in A549 cells; note: % is set by controls: 0 for no effect and ±100 for the full control effect; nearly all actives have a fitted effect of over 35% in size
The depositor's hits bear a star; ! = not confirmed by another sample. An excerpt weighted towards active compounds, which were near 11% of everything screened. Unless noted, calls come from the whole dose curve; as a rule, active = well fitted inhibition curve with a large enough effect; inconclusive = small, poorly fitted or top-dose-only effect, or another doubt; inactive = no such curve, though single readings can be large or run the other way. Potency is the fitted concentration of half-maximal effect.

For COC(=O)c1c(-c2cccs2)csc1NC(=O)c1cccnc1 the results were VACV Venus inh -17%, Pf growth 48h 6%, NS1 function inh -86%, Pf growth 96h -7% and HCV inhibitor 11µM*.
For Cc1cccc(CN2C(=O)/C(=C\c3ccc(C(=O)NCCCN4CCN(C)CC4)cc3)Oc3ccccc32)c1 the results were Pf growth 48h inconclusive, NS1 function inh -1% and Pf growth 96h 45%.
Screening Cc1c(C)n(CCN(C)C)c2ccc(C(=O)OCCN(C)C)cc12 returned Pf growth 48h inconclusive, NS1 function inh -11%, Pf growth 96h 45% and HCV inhibitor 11µM*.
For COc1cccc(NC(=O)C2C3C=CC(O3)C2C(=O)NCc2cccnc2)c1 (stereo not drawn) the results were Pf growth 48h -7%, NS1 function inh 1%, Pf growth 96h 3% and HCV inhibitor 6%.
CCCCCCCC(=O)Nc1cc(C(=O)NCCC)ccc1N1CCC2(CC1)CC(c1cccc(Br)c1)=NO2 was read as VACV Venus inh -6%, Pf growth 48h inconclusive, Pf growth 96h inconclusive, HCV inhibitor -4% and Vaccinia mCherry 16%.
CCOc1ccc(/C=C/C2=Cc3c(sc(NC(=O)CSc4n[nH]c(N)n4)c3C#N)C(C)(C)C2)cc1 was read as Pf growth 48h 10µM*, NS1 function inh 21%, Pf growth 96h 8.3µM* and HCV inhibitor inconclusive.
`Cc1ccc(-c2cn(CCC(=O)O)c(-c3ccc(Cl)nc3)n2)cc1` gave VACV Venus inh -4%, Pf growth 48h 31%, Pf growth 96h 52%, HCV inhibitor 4% and Vaccinia mCherry -6%.
Screening C=CCN1C(=O)C(CC(C)C)NC1=S (stereo not drawn) returned Pf growth 48h -18% and Pf growth 96h 0.54µM*!.
CC(C)CN1CCC(=O)N([C@H](COc2ccccc2)Cc2ccccc2)CC1 was read as VACV Venus inh -14%, Pf growth 48h inconclusive, NS1 function inh -16%, Pf growth 96h 12µM*, HCV inhibitor 10% and Vaccinia mCherry 0%.
Screening Cc1ccc(Cn2c(-c3nonc3N)nc3ccccc32)cc1 returned VACV Venus inh -6%, Pf growth 48h 0%, NS1 function inh 3% and HCV inhibitor -7%.
For CCN(CC)S(=O)(=O)c1cc(NC(=S)NC(=O)C2CCCC2)ccc1C the results were HCV inhibitor 3.2µM*.
For COc1ccc(C)cc1NC(=O)NC(C)c1ccncc1 (stereo not drawn) the results were Pf growth 48h -11%, NS1 function inh 2%, Pf growth 96h -26% and HCV inhibitor -24%.
For CCCN(CCC)Cc1c(C(=O)N/N=C/c2c[nH]c3ccccc23)nnn1-c1nonc1N the results were VACV Venus inh -19%, Pf growth 48h 5%, NS1 function inh -16%, Pf growth 96h 9.3µM*, HCV inhibitor 5% and Vaccinia mCherry inconclusive.
O=C(NCc1cccs1)C1CC(c2ccc(Cl)cc2)=NO1 (stereo not drawn) was read as VACV Venus inh -14%, Pf growth 48h 26%, NS1 function inh -1%, Pf growth 96h 31%, HCV inhibitor -10% and Vaccinia mCherry -5%.
`COc1cc(CCCN2C(N)=NC[C@@H]2Cc2ccccc2)cc(OC)c1OC` gave VACV Venus inh -6%, Pf growth 48h 9.3µM*, NS1 function inh 3%, Pf growth 96h 9.3µM*, HCV inhibitor 7% and Vaccinia mCherry -10%.
